Among the data in PubChem BioAssay (Tox21) are Potency, activity change, positive = activation and max response values, retold here.

Values joined by “and” are separate entries in the source; they are usually repeats but may differ in a detail not shown here. Equal values may be shown once. Results filed as inconclusive are left out. More than one record can exist for a structure, and the calls need not agree. Active and inactive are the calls of the source. Unless noted, calls come from the whole dose curve; as a rule, active = well fitted curve in the direction sought with a large enough effect in the repeat runs; inconclusive = weak or mixed curves; inactive = no such curve, though single readings can be large; an effect the other way counts as inactive or inconclusive.

A short description of assay [1]: qHTS assay to identify small molecule agonists of the hypoxia (HIF-1) signaling pathway - cell viability counter screen (AID 1224844; calls by dose curve; note: nearly all actives have a fitted effect of over 50% in size; note: potency is the fitted concentration of half-maximal effect). The procedure, abridged:
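CellTiter-Glo luminescence read-out, 30 min RT, taken in the same wells as the beta-lactamase HRE reporter assay; HRE-bla ME-180 cells, 0.5% dialyzed FBS, 17 hr compound treatment at 37C, 5% CO2.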

Assay [2] is described as follows: qHTS assay to identify small molecule agonists of H2AX (AID 1224845; active = well fitted activation curve with a large enough effect in the signal ratio in the repeat runs, not every such curve was filed as active; the % refers to the signal ratio). The essentials: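 Wild-type CHO-K1 cells plated overnight, then exposed 3 hr at 37C to compounds at 15 concentrations (0.76% DMSO). Lysed, then HTRF anti-pH2AX(S139)-cryptate/anti-H2AX-d2 detection after 24 hr at room temperature; emissions 665 and 620 nm.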
In general terms: qHTS replaces the single test concentration by a dilution series.

A short description of assay [3]: qHTS assay to identify small molecule agonists of H2AX - cell viability counter screen (AID 1224847; calls by dose curve; note: nearly all actives have a fitted effect of over 30% in size; note: potency is the fitted concentration of half-maximal effect). The essentials: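 After overnight plating of 1000 CHO-K1 cells per well, a 15-concentration compound series was applied for 3 hr at 37C. Luminescence from CellTiter-Glo, read following 30 min at room temperature, reflected cell viability.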
Assay [4] in a line: qHTS assay to identify small molecule antagonists of the estrogen related receptor (ERR) signaling pathway from Tox21 library (AID 1224848). Note: nearly all actives have a fitted effect of over 50% in size. Note: potency is the fitted concentration of half-maximal effect. The essentials: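 First, 2,000 ERR cells per well were plated and held 6 h at 37 C/5% CO2. Next, compounds in DMSO were pinned in and left 18 h at 37 C. Finally, ONE-Glo was added and luminescence read after 30 min at room temperature.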

Assay [5] in a line: qHTS assay to identify small molecule agonists of the estrogen related receptor (ERR) signaling pathway from Tox21 library (AID 1224849; calls by dose curve; note: nearly all actives have a fitted effect of over 15% in size). Conditions: ERR reporter cell line, ONE-Glo luciferase, 18 h; at 92.4 µM (top of the series) unless noted. The essentials:
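Luminescence readout (ONE-Glo, 30 min RT) after 18 h compound exposure at 37 C of NTP-supplied ERR reporter cells; cells were plated 6 h before compound addition by pin tool.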

Assay [6] is described as follows: qHTS RealTime-Glo MT Cell Viability Assay in HepG2 cells - 24 hour (AID 1224867). Note: nearly all actives have a fitted effect of over 50% in size. Note: potency is the fitted concentration of half-maximal effect. The procedure, abridged:
(§1)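 HepG2 cells (600/well) were dispensed with RealTime-Glo reagents, incubated 5 h at 37 °C, then treated with compounds in DMSO for up to 40 h. Nonlytic NanoLuc luminescence reflecting viable cells was read at each stated time point.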

The nature of assay [7]: qHTS RealTime-Glo MT Cell Viability Assay in HEK293 cells - 32 hour (AID 1224868). Note: nearly all actives have a fitted effect of over 50% in size. Note: potency is the fitted concentration of half-maximal effect. The procedure, abridged:
(§2)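 HEK293 cells seeded with NanoLuc/prosubstrate reagent, rested 5 h at 37 C, then dosed and kept at 37 C up to 40 h. Nonlytic real-time luminescence from viable cells read at 0, 8, 16, 24, 32 and 40 h.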

The nature of assay [8]: A CellTox Green Cytotoxicity Assay to monitor cytotoxicity in HEK293 cells - 0 hour (AID 1224869). Note: nearly all actives have a fitted effect of over 50% in size. The essentials:
(§3)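 Read-out: fluorescence of a cell-impermeant cyanine dye staining DNA of dead cells, proportional to cytotoxicity. HEK293, 600 cells/well with reagent, compound (23 nL DMSO) added after 5 h; reads at 0, 8, 16, 24, 32, 40 h.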

Assay [9] in a line: qHTS RealTime-Glo MT Cell Viability Assay in HepG2 cells - 40 hour (AID 1224870). Note: nearly all actives have a fitted effect of over 50% in size. Note: potency is the fitted concentration of half-maximal effect. The essentials:
(§4)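 HepG2 cells mixed with RealTime-Glo MT reagents (NanoLuc plus cell-permeant prosubstrate) were seeded at 600 cells/well, incubated 5 h at 37 C/5% CO2, then pinned with compounds in DMSO; nonlytic luminescence tracked viability during 40 h treatment.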

A short description of assay [10]: A CellTox Green Cytotoxicity Assay to monitor cytotoxicity in HEK293 cells - 40 hour (AID 1224871). Note: nearly all actives have a fitted effect of over 45% in size. Note: potency is the fitted concentration of half-maximal effect. The procedure, abridged:
as §3

Assay [11] is described as follows: qHTS RealTime-Glo MT Cell Viability Assay in HEK293 cells - 16 hour (AID 1224872). Note: nearly all actives have a fitted effect of over 50% in size. Note: potency is the fitted concentration of half-maximal effect. The procedure, abridged:
as §2

Assay [12] in a line: qHTS RealTime-Glo MT Cell Viability Assay in HepG2 cells - 8 hour (AID 1224873). Note: nearly all actives have a fitted effect of over 55% in size. Note: potency is the fitted concentration of half-maximal effect. The essentials: as §4
The nature of assay [13]: qHTS RealTime-Glo MT Cell Viability Assay in HEK293 cells - 40 hour (AID 1224874). Note: nearly all actives have a fitted effect of over 50% in size. Note: potency is the fitted concentration of half-maximal effect. The settings on record: RealTime-Glo luminescence; max response: stronger effect = lower value. The procedure, abridged: (§5)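 Luminescence readout at each listed time point; HEK293, 600 cells/well, RealTime-Glo MT reagent added with cells; compounds pinned (23 nL in DMSO) after 5 h at 37 C; continuous culture at 37 C.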

Assay [14] is described as follows: A CellTox Green Cytotoxicity Assay to monitor cytotoxicity in HEK293 cells - 24 hour (AID 1224875). Note: nearly all actives have a fitted effect of over 45% in size. The essentials: as §3
Assay [15] in a line: A CellTox Green Cytotoxicity Assay to monitor cytotoxicity in HepG2 cells - 16 hour (AID 1224876). Note: nearly all actives have a fitted effect of over 45% in size. Note: potency is the fitted concentration of half-maximal effect. The essentials: (§6)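 HepG2, 600 cells/well premixed w/ CellTox Green; 5 h settle, 37 C/5% CO2; pintool cpd add (DMSO); 37 C, 40 h; fluorescence read at 0, 8, 16, 24, 32, 40 h.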
Assay [16] in a line: qHTS RealTime-Glo MT Cell Viability Assay in HepG2 cells - 32 hour (AID 1224877). Note: nearly all actives have a fitted effect of over 55% in size. Note: potency is the fitted concentration of half-maximal effect. The essentials:
as §1

Assay [17] is described as follows: A CellTox Green Cytotoxicity Assay to monitor cytotoxicity in HepG2 cells - 24 hour (AID 1224878). Note: nearly all actives have a fitted effect of over 45% in size. Note: potency is the fitted concentration of half-maximal effect. The essentials: as §6
A short description of assay [18]: A CellTox Green Cytotoxicity Assay to monitor cytotoxicity in HepG2 cells - 40 hour (AID 1224879). Note: nearly all actives have a fitted effect of over 40% in size. Note: potency is the fitted concentration of half-maximal effect. The essentials: as §6
The nature of assay [19]: qHTS RealTime-Glo MT Cell Viability Assay in HEK293 cells - 0 hour (AID 1224880). The procedure, abridged: as §5
% is set by controls: 0 for no effect and ±100 for the full control effect.

With `CN=C=O`, the Potency entry in assay [1], in [2], in [3], in assay [4], in assay [6] and in assay [7] was “inactive” each time. Further, the Potency result in [8], in assay [9], in [10], in assay [11], in [12] and in assay [14] was “inactive” throughout. The Potency result in [15], in assay [16], in [17], in assay [18] and in assay [19] was “inactive” throughout. Further, the activity change, positive = activation in assay [5] is 0.484% (inactive). The max response in [13] was 8.4% (inactive).
In the case of `CCOC(=O)Cc1ccccc1`, the Potency result in assay [1], in assay [2], in [3], in [6], in assay [7] and in [8] was “inactive” in each case. Also, the Potency result in assay [9], in assay [10], in assay [11], in assay [12], in [14] and in assay [15] was “inactive” in each case. The Potency result in assay [16], in assay [17], in [18] and in [19] was “inactive” throughout. In addition, the max response in [13] was 17.4% (inactive).
For `COC(=O)N(OC)c1ccccc1COc1ccn(-c2ccc(Cl)cc2)n1`, the Potency entry in [1], in [2], in assay [6], in [8], in assay [9] and in [14] was “inactive” throughout. Besides, the Potency entry in [16], in [17], in [18] and in [19] was “inactive” throughout. The Potency in [3] is 1.27 µM (active); in assay [4], 137 nM (active); in [7], 21.9 µM (active); in [13], 13.8 µM (active). Moreover, the activity change, positive = activation in assay [5] was -52.1% (inactive).
In the case of `C[C@@H]1CC2=CC(=O)CC[C@@H]2[C@H]2CC[C@@]3(C)[C@@H](CC[C@]3(C)O)[C@@H]21`, the Potency entry in [1], in assay [2], in [3], in assay [6], in [8] and in [9] was “inactive” throughout. Also, the Potency result in assay [10], in assay [12], in [14], in [16], in [17] and in [18] was “inactive” throughout. Besides, the Potency entry in [19] was “inactive”. The activity change, positive = activation in assay [5] is -28.8% [at 42.5 µM] (inactive).
In the case of `COP(=S)(OC)Oc1ccc([N+](=O)[O-])c(C)c1`, the Potency entry in [1], in assay [2], in assay [3], in assay [6], in assay [7] and in assay [8] was “inactive” throughout. Moreover, the Potency entry in assay [9], in [10], in assay [11], in assay [12], in assay [14] and in [15] was “inactive” in each case. The Potency entry in assay [16], in assay [17], in assay [18] and in assay [19] was “inactive” throughout. Further, the activity change, positive = activation in [5] was -19.2% (inactive). For the same compound, the max response in assay [13] was -0.352% (inactive).
In the case of `CCCCc1ccccc1`, the Potency entry in assay [1], in assay [2], in [3], in assay [6], in assay [7] and in assay [8] was “inactive” throughout. The Potency result in assay [9], in [10], in assay [11], in assay [12], in assay [14] and in assay [15] was “inactive” throughout. Further, the Potency entry in assay [16], in assay [17], in assay [18] and in assay [19] was “inactive” throughout. In addition, the max response in [13] was -16% (inactive).
On to `CCCCCCCCCCCCCCn1cc[n+](C)c1`, for which the Potency in [1] is 24.6 µM (active) and 43.2 µM (active) and inactive; in assay [3] it was 12.7 µM (active) and 22.3 µM (active); in [4], 1.73 µM (active) and 1.35 µM (active); in assay [6] it was 24.6 µM (active) and 48.5 µM (active) and inactive; in [7] it was 8.72 µM (active) and 4.32 µM (active); in [9], 21.9 µM (active) and 34.3 µM (active) and inactive. Besides, the Potency in [10] is 39 µM (active) and 38.5 µM (active) and inactive; in assay [11], 55 µM (active) and 24.3 µM (active); in assay [12], 49.1 µM (active) and inactive; in [13], 2.76 µM (active) and 1.93 µM (active); in [15] it was 34.7 µM (active) and 43.2 µM (active) and inactive; in assay [16], 21.9 µM (active) and 38.5 µM (active) and inactive. Further, the Potency in assay [17] is 24.6 µM (active) and 38.5 µM (active) and inactive; in assay [18], 19.5 µM (active) and 21.6 µM (active) and inactive. Moreover, the Potency result in assay [2], in assay [8] and in [19] was “inactive” each time. The activity change, positive = activation in [5] is -74.5% (inactive) and -73.1% (inactive) and -26.1% (inactive).
